B1: design_603_0b98da89-d791-4423-9b2d-fd1b7292da18_10_dldesign_0_cycle1_af2pred (protein)
chain: EKEKEELRKELLEKYEEVKKAVEEALKNASNPEVQAELAKVVHEFQELAAEVGAKYPEIAEEAKKLRKEAIEEAKKAVEKSK
B2: design_602_0a1f3d3d-7d26-454b-9b34-ebe8ef9bc7d4_2169_dldesign_0_cycle1_af2pred (protein)
chain: SAFEILKVIEEKAKEVYEITKEENPKIAKKIAAAAYTAGVALGAGDEEEAKKVIEKGKALADKEGAEKGKKALEEAVEEVKKKAKE
B3: design_602_0a1f3d3d-7d26-454b-9b34-ebe8ef9bc7d4_1408_dldesign_0_cycle1_af2pred (protein)
chain: AAAAAAAAKAALDLAKEQLKKAKEYKELAKKYKEEGNISKANSAEADAINAAHAAIVAATKAAADPKYAAEAKKVKDEAEKLEKEVLE
B4: design_602_0a1f3d3d-7d26-454b-9b34-ebe8ef9bc7d4_1646_dldesign_0_cycle1_af2pred (protein)
chain: SEFKKKAKLISEAELLINRMAALSPEAAAGAKAILKLAEGGKQEEAEKKIKEIKAASPEEATKLAIEVGKKVAAE
B5: design_603_0b98da89-d791-4423-9b2d-fd1b7292da18_78_dldesign_0_cycle1_af2pred (protein)
chain: MSENVKFASELIRKVVKEAKKIGKEKGASEEAKKKAIEEVAKAIDKISEAAQKGDKEKAKAIAEEAIKKIKKILEEGA
B6: design_602_0a1f3d3d-7d26-454b-9b34-ebe8ef9bc7d4_1819_dldesign_0_cycle1_af2pred (protein)
chain: GSAIMDAQAKAVEIRTEAEKLAKEYKDLPTAKDFKKAAEIAREALKNGEEAIELSKKAEELLEKAKKKLKEELEKK
B7: design_602_0a1f3d3d-7d26-454b-9b34-ebe8ef9bc7d4_1719_dldesign_0_cycle1_af2pred (protein)
chain: GLAEEYKKKAEEAEEKAFNSKNVEAAYYYLKASQYYNAAAIYTKKGEEYLEKAKESYEKGKEYEKKGEEIEKK
B8: design_602_0a1f3d3d-7d26-454b-9b34-ebe8ef9bc7d4_1603_dldesign_0_cycle1_af2pred (protein)
chain: KNTLEKAAEAIQAYREEATAYAKEISKKEGKEAGEKAYEEFKKKVKELIALAKADPEAGLKEATKLLEELKAK
B9: design_603_0b98da89-d791-4423-9b2d-fd1b7292da18_202_dldesign_0_cycle1_af2pred (protein)
chain: GSATVDALEKALDAREELLRLAKELPPERAELAEKLRAAAEELRETIRRAQKLSPEEGAALITAAAEKARALAKEVKAA
B10: design_603_0b98da89-d791-4423-9b2d-fd1b7292da18_39_dldesign_0_cycle1_af2pred (protein)
chain: EETFKKAVEELLKIAKEVYKKDPKAGSAAAGEIYRGKAEYEATGNLEVGVEELQKAAEIIKKADKELGEKAKKIVEEAKKK
B11: design_602_0a1f3d3d-7d26-454b-9b34-ebe8ef9bc7d4_1422_dldesign_0_cycle1_af2pred (protein)
chain: DAFLKEAEKLKKKLTEELKKLKEEAKKLTPEVQKKVLEEVKEAEEALKKALELAKKGDKKEAGKAAQEALEKLAEARWLVNKAK
B12: design_602_0a1f3d3d-7d26-454b-9b34-ebe8ef9bc7d4_1428_dldesign_0_cycle1_af2pred (protein)
chain: EEEEKKKKEYVEKIKKALKEVKEAGKKGTEEQKKLAAETADKLYELKAIAEFSNAEEAEKYAEKAEKLAKETLKKIKK
B13: design_602_0a1f3d3d-7d26-454b-9b34-ebe8ef9bc7d4_1947_dldesign_0_cycle1_af2pred (protein)
chain: ATEEEVKAAVRETIKAAKKYVEAGGDAKEAAEIAHKAQEAKAEGIASGKLDEAYAKVKKLAEEAKAKAEEVEK
B14: design_602_0a1f3d3d-7d26-454b-9b34-ebe8ef9bc7d4_1768_dldesign_0_cycle1_af2pred (protein)
chain: EEKERAKKFGEGYGEAQLDLAESAMKKATKPEEVKKAAETAAERARKRAKEGTPEEAEELLKAAEKIEKLGKEYLAKL
B15: design_602_0a1f3d3d-7d26-454b-9b34-ebe8ef9bc7d4_1902_dldesign_0_cycle1_af2pred (protein)
chain: DEKKKNLLRAAALTLEEAIEALDTDKNWGAALARSAARYAEEAGDEETAAIAREAAELAAAGGPEVAPEAKALLKEAAERLKKKI
B16: design_602_0a1f3d3d-7d26-454b-9b34-ebe8ef9bc7d4_1707_dldesign_0_cycle1_af2pred (protein)
chain: AAAAEAFGKELAAMLDEAYDKSTEDLEKAKEVLAKLKAKAEAAPAEVAEYAKKALKTAKSIEDSIEIEEKLKK
B17: design_603_0b98da89-d791-4423-9b2d-fd1b7292da18_74_dldesign_0_cycle1_af2pred (protein)
chain: KEKVKKLEEEAIKALKELSKYRDNPEKAAEYAEKLYEKAFEMGIPLSIASRAAKLAKEGEEGAKEGVKLIKEEAKKVIEE
B18: design_602_0a1f3d3d-7d26-454b-9b34-ebe8ef9bc7d4_1736_dldesign_0_cycle1_af2pred (protein)
chain: DLKEKVEKAEKILKKRKEKLEKAKEKGPKEAKKEAALAKEQMENLIEALKKILEEAKDDPETKAKAEKVIEEAKKLKEEAEKLEKE
B19: design_602_0a1f3d3d-7d26-454b-9b34-ebe8ef9bc7d4_1801_dldesign_0_cycle1_af2pred (protein)
chain: GKLVEEAKKALEEAKALAAKNPELAKMAEAALERFEKSLRAGLAAADGLASTAAKLGAEDPENAKLAELAGKAAELLFEAI

Molecular target: VTCN1, Q7Z7D3
Sequence (Q7Z7D3 whole entry): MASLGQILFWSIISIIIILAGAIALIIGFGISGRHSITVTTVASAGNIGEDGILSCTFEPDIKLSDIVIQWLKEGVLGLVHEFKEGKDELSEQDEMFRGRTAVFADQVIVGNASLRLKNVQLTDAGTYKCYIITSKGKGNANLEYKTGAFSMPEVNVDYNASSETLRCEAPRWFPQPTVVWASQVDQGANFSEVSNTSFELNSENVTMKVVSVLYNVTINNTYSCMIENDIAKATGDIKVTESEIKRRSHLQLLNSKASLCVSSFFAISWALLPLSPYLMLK

Binding in a display sort, inactive:
B1 not found
B2 not found
B3 not found
B4 not found
B5 not found
B6 not found
B7 not found
B8 not found
B9 not found
B10 not found
B11 not found
B12 not found
B13 not found
B14 not found
B15 not found
B16 not found
B17 not found
B18 not found
B19 not found
